Shown are actives, neighbours in structure and some others; about 5.5% of the full set was active somewhere.
uPA generation: qHTS for Inhibitors of Cell Surface uPA Generation; cell surface uPA generation assay, qHTS; 330,000 tested, 0.31% active; Potency, µM (highest dose often 38.3 µM), without a hit: at the highest dose activity change, negative = inhibition, most hits filed as inhibitors; active = well fitted inhibition curve with a large enough effect; inconclusive = small, poorly fitted or top-dose-only effect; inactive = no such curve, though single readings can be large or run the other way; tested in mouse RAW 264.7 cells; also: % is scaled to controls: 0 for no effect and ±100 for the full control effect; nearly all actives have a fitted effect of over 55% in size
Mito fusion yeast: qHTS Assay for Small Molecule Inhibitors of Mitochondrial Division or Activators of Mitochondrial Fusion; Potency, µM (top dose mostly 46.1 µM), inactives show top-dose growth rescue (activation), most hits filed as activators; 320,000 tested, 0.23% active; S. cerevisiae fusion-defective mutant growth rescue, CellTiterGlo 48 h; also: % of control where 0% means no effect; nearly all actives have a fitted effect of over 45% in size
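Temperature-sensitive fusion-defective S. cerevisiae (e.g. fzo1-1, mgm1-5) were grown with compound in YPEG medium (3% ethanol, 3% glycerol) for 48 hours at 37C. Growth rescue was measured as viability by CellTiterGlo luminescence after 10 minutes at ambient.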
RORg inh: qHTS for inhibitors of ROR gamma transcriptional activity; Nuclear receptor ROR-gamma (Mus musculus), P51450; Drosophila S2 Gal4-RORgamma UAS-luciferase reporter, 20 h; Potency, µM (titrated, usually from 53.6 µM), inactives show at the top dose activity change, negative = inhibition, most hits filed as inhibitors; 310,000 tested, 5.4% active; AID 2551, 2010; also: % is scaled to controls: 0 for no effect and ±100 for the full control effect; nearly all actives have a fitted effect of over 60% in size
Target sequence (P51450 whole entry, looked up, the tested form may be a part): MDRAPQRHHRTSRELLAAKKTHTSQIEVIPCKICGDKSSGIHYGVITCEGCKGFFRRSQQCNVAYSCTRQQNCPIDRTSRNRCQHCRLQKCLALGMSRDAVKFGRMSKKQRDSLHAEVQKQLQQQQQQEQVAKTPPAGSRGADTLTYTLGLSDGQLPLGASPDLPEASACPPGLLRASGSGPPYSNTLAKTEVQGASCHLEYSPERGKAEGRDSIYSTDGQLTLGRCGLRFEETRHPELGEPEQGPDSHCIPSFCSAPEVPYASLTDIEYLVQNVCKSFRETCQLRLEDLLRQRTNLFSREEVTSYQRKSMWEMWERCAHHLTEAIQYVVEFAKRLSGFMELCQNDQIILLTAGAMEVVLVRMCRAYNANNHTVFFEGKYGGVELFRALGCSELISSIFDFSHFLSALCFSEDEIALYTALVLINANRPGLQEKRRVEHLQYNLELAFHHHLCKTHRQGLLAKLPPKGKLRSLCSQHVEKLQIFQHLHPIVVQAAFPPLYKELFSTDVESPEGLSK
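In this cell-based reporter format, copper sulfate (700 uM final) drives Gal4–ROR gamma fusion expression from a metallothionein promoter in Drosophila Schneider cells; compounds preincubated 1 hr, reporter read after 20 hr at ambient temperature.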
Chronic BCR inh: qHTS Assay to Find Inhibitors of Chronic Active B-Cell Receptor Signaling; Potency, µM (titrated, usually from 46.1 µM), inactives show top-dose activity change, negative = inhibition, hits mostly inhibitors; ABC-DLBCL IkBa-CBG/CBR reporter, luminescence ratio, 4 h; 340,000 tested, 0.05% active; active = well fitted inhibition curve with a large enough effect in the signal ratio, with a control signal flat, not every such curve was filed as active; inconclusive = small, poorly fitted or top-dose-only effect, or effect the other way, or a change in a side signal; the % refers to the signal ratio;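 also: plate controls were basal doxycycline-induced cells for no effect and cells given 10 µM MG132 for full effect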
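Compounds up to 46 uM were incubated four hours with TMD8 cells whose green CBG68 luciferase is fused to IkappaBalpha; red CBR luminescence normalised the signal, and concentration-effect curves were fitted to fusion, red and ratio data.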
a7 integrin act: qHTS for Activators of Integrin-Mediated Alleviation for Muscular Dystrophy; alpha7betagal myoblasts, beta-gal FDG fluorescence, 48 h; Potency, µM (doses to about 38.3 µM), for inactives: top-dose activation, actives largely listed as activators; 350,000 tested, 0.064% active;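 also: 100% = response of the positive control SU9516; nearly all actives have a fitted effect of over 60% in size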
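Alpha7betagal+/- myoblasts (passage 13) were plated 16-24 hr, then exposed to compounds (1:260 dilution of DMSO stock) for 48 hours at 37C. After MPER lysis, β-galactosidase reporter activity was read as FDG fluorescence (ex 480/em 540) after 30 minutes.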
Gal4-VP16 FLuc: VP16 counterscreen qHTS for inhibitors of ROR gamma transcriptional activity | AID 2546, 2010 | 310,000 tested, 3.5% active | Potency, µM (titrated, usually from 53.6 µM), for inactives: top-dose activity, negative = inhibition, usual class: inhibitors | Drosophila S2 Gal4-VP16 UAS-luciferase, luminescence, 20 h;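 also: Gal4-VP16 expression switched on by copper sulfate through the metallothionein promoter; % is scaled to controls: 0 for no effect and ±100 for the full control effect; nearly all actives have a fitted effect of over 50% in size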
Starred values were filed as active, the others as inactive; ? = inconclusive; / = no result given; [ ] = dose if it differs, or a comment. Unless noted, calls follow the shape of the dose curve; as a rule, active = well fitted curve in the direction sought with a large enough effect; inconclusive = small, poorly fitted or top-dose-only effect, or another doubt; inactive = no such curve, though single readings can be large; an effect the other way counts as inactive or inconclusive. Potency is read from the fitted curve at half-maximal effect.

SMILES | uPA generation | Mito fusion yeast | RORg inh | Chronic BCR inh | a7 integrin act | Gal4-VP16 FLuc
O=C(O)CSc1cccc[n+]1[O-] | -2% | -4% | -14% | / | -1% | 10%
CCCCCCCCCCCCCCCCCC(=O)NCC(COP(=O)([O-])OCC[N+](C)(C)C)OCC (stereo not given) | / | -66% | / | / | / | /
O=C(O)CCCCCCCCc1cn(CC2CCCCC2)nn1 | -2% | -4% | 4.5µM* | ? | 30% | 1.8µM*
Oc1ccc(COc2cccc3ccccc23)c2cccnc12 | / | -16% | / | 1% | / | /
COc1ccc(C=CC(=O)c2ccc(OC)c(OC)c2)cc1O | / | / | / | / | -5% | /
Cn1c(-c2ccccc2)cnc1N | 0% | -1% | 13µM* | ? | -27% | -11%
Cn1cc(C(=O)c2ccc(Cl)cc2Cl)cc1C(=O)N/N=C(\N)COc1ccccc1 | -4% | 1% | 0.71µM* | 8% | -21% | 1.6µM*
CC1(C)Cc2c(sc3nc(SCC(=O)O)[nH]c(=O)c23)CO1 | / | -2% | 15%[10 µM] | ? | 0% | 2%
CCOC(=O)C1CCCN(S(=O)(=O)c2ccc3c(c2)N(C(C)=O)CCO3)C1 (stereo not given) | ? | 3% | -18% | -8% | 9% | -7%
COc1ccc([C@H]2CC(=O)C=C(c3cc(C)ccc3OC)C2)cc1 | 10µM* | 29% | / | 2% | -6% | /
C=CCn1c(OCc2ccccc2)n[nH]c1=S | 1% | -19% | 4µM* | 5% | 16% | 18µM*
COc1ccccc1-c1nc(-c2cccc(C)c2)no1 | -7% | 4% | ? | ? | -8% | 22µM*
CCn1c(=S)[nH]c2c(c1=O)C(C)(C)Cc1ccccc1-2 | -11% | -5% | 1µM* | 2% | 2% | 3.5µM*
COc1ccc(C2=Nn3c([n+](C)c4ccccc43)SC2)cc1 | 3.5µM* | 3% | ? | ? | -1% | ?
O=C(c1cccs1)N1CCN(c2ccccc2)CC1 | -3% | 1% | -27% | 1% | 32% | ?
Cc1ccc(NC(=S)NCc2cccs2)c(C)c1 | 0% | 3% | 2.2µM* | 23% | -21% | 5.6µM*
COc1ccc(C(=O)Nc2ccc3c4c(cccc24)CC3)cc1 | / | 7% | 21% | -8% | 25%[7.66 µM] | 15%
COc1ccc(C(=S)N2CCOCC2)cc1OC(=O)c1ccc([N+](=O)[O-])cc1 | -7% | -3% | 0% | 3% | -34% | 6%
COc1ccc(C2=Nn3c(nnc3-c3ccccc3O)SC2)c(OC)c1 | / | / | -11% | / | / | 1%
CCNc1nc(=S)nc(NC(C)C)[nH]1 | -1% | 1% | 10µM* | 3% | -31% | 13µM*
CC(/C=C/c1ccco1)=N\NC(=O)c1cccc(Cl)c1 | -6% | 7% | 4µM* | ? | -21% | 3.5µM*
CC(CCC(=O)O)C1CCC2C3CC[C@H]4CC(O)CC[C@@]4(C)C3CC(O)[C@]12C (stereo not given in full) | / | / | -1% | / | / | -6%
O=C(c1cc(S(=O)(=O)N2CCN(c3ccccc3)CC2)ccc1Cl)N1CCCCCCC1 | -3% | 14µM* | / | 6% | -34% | /
O=C(Nc1ccc2c(c1)OCCO2)c1cc(F)c(F)cc1Cl | ? | -1% | / | 2% | 22% | /
CCc1ccc(OC(=O)c2sc3ncn(Cc4cccc(F)c4)c(=O)c3c2C)cc1 | / | / | / | 11% | / | /
SMILES | uPA generation | Mito fusion yeast | RORg inh | Chronic BCR inh | a7 integrin act | Gal4-VP16 FLuc
CCOc1ccc(-n2c(-c3ccc(Br)cc3)c[n+]3c2CCCCC3)cc1 | -18% | -10% | ? | ? | -66% | 22µM*
Nc1ccc2c(c1)C(=O)c1ccccc1-2 | -1% | / | / | / | 17% | /
CC(=O)c1ccc(-c2c(C3C4C=CCC(C)C4C(=O)N3Cc3ccccc3)ccc3ccccc23)cc1 (stereo not given) | / | / | -13% | / | / | 5%
CC(=O)NC(c1ccc(N(C)C)cc1)c1cc(Cl)c2cccnc2c1O (stereo not given) | / | / | / | / | -33% | /
S=c1[nH]nc(-c2cc(-c3ccccc3)n[nH]2)n1/N=C/c1ccc(Cl)c(Cl)c1 | 2% | 1% | 10µM* | ? | 11% | 7.9µM*
Cc1ccc(/C=N/n2c(COc3ccccc3)n[nH]c2=S)o1 | -1% | -10% | ? | 6% | -24% | 8%[10 µM]
Cc1ccc(C(=O)n2c(=S)nc3ccccn32)cc1 | / | 2% | 1.6µM* | ? | / | ?
COc1ccc(-n2ncc3c(NC(C)C)ncnc32)cc1 | -12% | 9% | 11µM* | ? | 1% | ?
Cc1cc(C)nc(NC(=S)Nc2ccc(F)cc2F)c1 | 0% | -10% | 0.71µM* | 8% | 2% | -30%
Nc1nc(CN2CCC(Cc3ccccc3)CC2)nc(Nc2ccccc2)n1 | -1% | 0% | 10µM* | 19% | -35% | -26%
CCN1CCN(C(=O)c2ccc(-c3nc4ccccc4s3)s2)CC1 | ? | -1% | 16% | ? | 14% | 0%
Cc1ccc(CNC(=S)Nc2ccc(OC(F)F)cc2C)cc1 | 0% | -1% | 5.6µM* | -4% | 0% | 4.5µM*
O=C(CN1CCOCC1)N/N=C/c1ccco1 | 2% | 1% | -1% | 1% | 4% | 0%
C/C(=N\NC(=O)c1ccc2c(c1)OCO2)c1ccc2c(c1)OCO2 | -6% | -5% | 5% | ? | 0% | -20%
Cc1ccc(-n2c(C)cc(/C=N/NC(=O)c3ccc(CN4CCOCC4)cc3)c2C)cc1 | / | -1% | 7.9µM* | ? | -5% | ?
OCC1CCCN(c2nc(CN3CCCCC3)nc3scc(-c4ccccc4)c23)C1 (stereo not given) | -15% | -19% | -25% | ? | -33% | 0%
O=C(NNC(=O)c1cnccn1)c1ccc(Cl)c(Cl)c1 | -30% | 1% | 6.3µM* | ? | -33% | 10µM*
CC(=O)OCC(NC(=O)C(C)NC(=O)OC(C)(C)C)C1OC(n2cc(C)c(=O)[nH]c2=O)C(OC(C)=O)C1OC(C)=O (stereo not given) | / | / | -1% | / | / | 1%

Source: PubChem BioAssay (National Center for Advancing Translational Sciences (NCATS))
